# Source: the supplement of paper PMC11732987, “Enantioselective OTUD7B fragment discovery through chemoproteomics screening and high-throughput optimisation” (Communications Chemistry, 2025)
# Values without a mark were called inactive.
# What was measured:
# Test in all cases: log2 ratio of Biotin-Ahx-Ub-VS probe labelling (fragment/DMSO); higher = less target engagement (more negative = stronger competition), active = hit call of the paper (q ≤ 0.05, log2 ratio ≤ -1)
# Conditions in all cases: compound concentration: 200 uM; treatment time: 3 h
# OTUD6B = target: T1, OTUD6B (UniProt Q8N6M0)
# T1 sequence (whole entry): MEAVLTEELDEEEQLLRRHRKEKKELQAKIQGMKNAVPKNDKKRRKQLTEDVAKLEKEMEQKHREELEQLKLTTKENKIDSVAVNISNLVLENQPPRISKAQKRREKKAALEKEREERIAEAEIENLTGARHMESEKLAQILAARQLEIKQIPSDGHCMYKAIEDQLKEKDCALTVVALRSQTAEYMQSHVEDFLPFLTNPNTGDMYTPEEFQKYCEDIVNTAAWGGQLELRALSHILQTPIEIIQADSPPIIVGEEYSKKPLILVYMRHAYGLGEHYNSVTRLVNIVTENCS
# Summary of the method: (§1)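 Each value is an average log2 ratio of fragment to vehicle, tested by unpaired t-test. The underlying Spectronaut label-free quantities were global-median-normalised, and only proteins with ≥2 unique peptides were included. Triplicate HEK293T lysate samples (495 µg) were exposed to fragment at 200 µM or vehicle for 3 h, then to Biotin-Ahx-Ub-VS at 0.5 µM final for 1 h, before NeutrAvidin enrichment of labelled DUBs, LysC and trypsin digestion, and diaPASEF LC-MS/MS.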
# OTUD7B = target: T2, OTUD7B (UniProt Q6GQQ9)
# T2 sequence (whole entry): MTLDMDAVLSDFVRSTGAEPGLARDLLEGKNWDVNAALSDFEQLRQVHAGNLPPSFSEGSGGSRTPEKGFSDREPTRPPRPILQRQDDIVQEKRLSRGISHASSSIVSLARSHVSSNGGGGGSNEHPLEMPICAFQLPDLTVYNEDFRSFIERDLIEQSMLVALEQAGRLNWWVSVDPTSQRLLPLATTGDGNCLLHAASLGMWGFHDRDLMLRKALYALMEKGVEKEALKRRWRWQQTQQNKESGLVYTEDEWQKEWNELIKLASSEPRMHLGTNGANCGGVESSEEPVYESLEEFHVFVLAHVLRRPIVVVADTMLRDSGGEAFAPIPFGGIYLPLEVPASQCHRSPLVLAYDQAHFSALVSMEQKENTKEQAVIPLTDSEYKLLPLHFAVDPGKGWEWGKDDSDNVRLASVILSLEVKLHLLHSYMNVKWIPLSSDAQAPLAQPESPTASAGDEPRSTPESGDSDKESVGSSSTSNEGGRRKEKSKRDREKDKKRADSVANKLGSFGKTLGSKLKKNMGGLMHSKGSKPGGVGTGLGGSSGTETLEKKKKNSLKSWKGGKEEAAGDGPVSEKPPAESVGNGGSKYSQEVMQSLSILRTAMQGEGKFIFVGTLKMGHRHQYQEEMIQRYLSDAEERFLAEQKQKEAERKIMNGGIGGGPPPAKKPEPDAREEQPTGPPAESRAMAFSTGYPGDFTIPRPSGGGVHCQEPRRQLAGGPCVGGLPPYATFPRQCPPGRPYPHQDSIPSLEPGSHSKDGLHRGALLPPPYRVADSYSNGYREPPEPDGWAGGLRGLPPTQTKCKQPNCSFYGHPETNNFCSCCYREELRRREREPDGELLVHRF
# Summary of the method: as §1
# PRPF8 = PRPF8 (UniProt Q6P2Q9)
# Summary of the method: as §1
# PSMD7 = target: T3, PSMD7 (UniProt P51665)
# T3 sequence (whole entry): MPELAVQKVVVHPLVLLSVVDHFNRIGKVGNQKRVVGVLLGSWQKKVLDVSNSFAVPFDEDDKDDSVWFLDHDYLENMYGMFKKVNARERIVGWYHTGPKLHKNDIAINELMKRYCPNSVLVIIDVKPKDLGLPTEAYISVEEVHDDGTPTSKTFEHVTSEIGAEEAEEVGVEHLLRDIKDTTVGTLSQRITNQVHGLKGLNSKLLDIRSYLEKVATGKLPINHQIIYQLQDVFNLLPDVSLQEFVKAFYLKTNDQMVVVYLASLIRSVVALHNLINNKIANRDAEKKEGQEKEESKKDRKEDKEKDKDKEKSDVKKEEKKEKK
# Summary of the method: as §1
# UCHL1 = UCHL1 (UniProt P09936)
# Chain of UCHL1 (P09936 whole entry, looked up): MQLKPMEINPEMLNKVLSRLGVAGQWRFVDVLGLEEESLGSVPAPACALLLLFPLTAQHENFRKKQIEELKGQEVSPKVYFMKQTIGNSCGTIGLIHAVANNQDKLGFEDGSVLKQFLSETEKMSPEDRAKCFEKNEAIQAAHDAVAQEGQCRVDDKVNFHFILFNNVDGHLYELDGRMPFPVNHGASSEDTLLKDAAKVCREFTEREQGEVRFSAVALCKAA
# Summary of the method: as §1
# UCHL3 = target: T4, UCHL3 (UniProt P15374)
# T4 sequence (whole entry): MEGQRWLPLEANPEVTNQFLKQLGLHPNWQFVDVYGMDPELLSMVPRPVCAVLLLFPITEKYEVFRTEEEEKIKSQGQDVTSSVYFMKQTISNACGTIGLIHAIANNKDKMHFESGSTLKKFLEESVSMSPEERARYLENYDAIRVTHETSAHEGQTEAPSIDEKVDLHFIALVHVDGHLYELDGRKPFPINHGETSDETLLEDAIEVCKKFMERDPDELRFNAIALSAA
# Summary of the method: as §1
# UCHL5 = target: T5, UCHL5 (UniProt Q9Y5K5)
# T5 sequence (whole entry): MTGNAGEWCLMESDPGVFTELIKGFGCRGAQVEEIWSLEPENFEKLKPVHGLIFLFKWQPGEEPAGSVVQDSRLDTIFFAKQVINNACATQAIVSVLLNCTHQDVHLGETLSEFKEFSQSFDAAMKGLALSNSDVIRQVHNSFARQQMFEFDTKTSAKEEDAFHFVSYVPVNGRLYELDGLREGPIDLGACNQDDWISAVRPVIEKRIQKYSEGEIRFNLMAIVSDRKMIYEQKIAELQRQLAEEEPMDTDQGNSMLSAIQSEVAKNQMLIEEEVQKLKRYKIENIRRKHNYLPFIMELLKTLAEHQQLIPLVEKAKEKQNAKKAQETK
# Summary of the method: as §1
# USP10 = USP10 (UniProt Q14694)
# Chain of USP10 (Q14694 whole entry): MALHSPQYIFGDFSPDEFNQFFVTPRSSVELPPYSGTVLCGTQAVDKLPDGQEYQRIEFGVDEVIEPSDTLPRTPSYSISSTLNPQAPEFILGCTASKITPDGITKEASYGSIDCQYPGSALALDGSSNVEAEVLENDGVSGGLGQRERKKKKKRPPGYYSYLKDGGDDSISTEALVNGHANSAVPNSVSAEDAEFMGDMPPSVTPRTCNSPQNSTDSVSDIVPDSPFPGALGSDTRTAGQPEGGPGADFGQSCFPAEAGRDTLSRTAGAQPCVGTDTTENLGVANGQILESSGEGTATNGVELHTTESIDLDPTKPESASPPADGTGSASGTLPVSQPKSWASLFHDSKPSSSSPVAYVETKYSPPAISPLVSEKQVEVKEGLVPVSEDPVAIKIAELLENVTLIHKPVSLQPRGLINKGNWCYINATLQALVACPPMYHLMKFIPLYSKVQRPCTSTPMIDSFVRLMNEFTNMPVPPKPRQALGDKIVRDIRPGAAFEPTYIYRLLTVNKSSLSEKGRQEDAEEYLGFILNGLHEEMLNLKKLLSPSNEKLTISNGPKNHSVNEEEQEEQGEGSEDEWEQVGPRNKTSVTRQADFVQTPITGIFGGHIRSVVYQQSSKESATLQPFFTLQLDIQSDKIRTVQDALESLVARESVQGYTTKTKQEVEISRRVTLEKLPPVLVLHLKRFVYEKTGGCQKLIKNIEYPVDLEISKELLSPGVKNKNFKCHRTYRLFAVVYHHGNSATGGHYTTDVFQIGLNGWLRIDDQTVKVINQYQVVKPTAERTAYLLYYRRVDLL
# Summary of the method: as §1
# USP15 = target: T6, USP15 (UniProt Q9Y4E8)
# T6 sequence (whole entry): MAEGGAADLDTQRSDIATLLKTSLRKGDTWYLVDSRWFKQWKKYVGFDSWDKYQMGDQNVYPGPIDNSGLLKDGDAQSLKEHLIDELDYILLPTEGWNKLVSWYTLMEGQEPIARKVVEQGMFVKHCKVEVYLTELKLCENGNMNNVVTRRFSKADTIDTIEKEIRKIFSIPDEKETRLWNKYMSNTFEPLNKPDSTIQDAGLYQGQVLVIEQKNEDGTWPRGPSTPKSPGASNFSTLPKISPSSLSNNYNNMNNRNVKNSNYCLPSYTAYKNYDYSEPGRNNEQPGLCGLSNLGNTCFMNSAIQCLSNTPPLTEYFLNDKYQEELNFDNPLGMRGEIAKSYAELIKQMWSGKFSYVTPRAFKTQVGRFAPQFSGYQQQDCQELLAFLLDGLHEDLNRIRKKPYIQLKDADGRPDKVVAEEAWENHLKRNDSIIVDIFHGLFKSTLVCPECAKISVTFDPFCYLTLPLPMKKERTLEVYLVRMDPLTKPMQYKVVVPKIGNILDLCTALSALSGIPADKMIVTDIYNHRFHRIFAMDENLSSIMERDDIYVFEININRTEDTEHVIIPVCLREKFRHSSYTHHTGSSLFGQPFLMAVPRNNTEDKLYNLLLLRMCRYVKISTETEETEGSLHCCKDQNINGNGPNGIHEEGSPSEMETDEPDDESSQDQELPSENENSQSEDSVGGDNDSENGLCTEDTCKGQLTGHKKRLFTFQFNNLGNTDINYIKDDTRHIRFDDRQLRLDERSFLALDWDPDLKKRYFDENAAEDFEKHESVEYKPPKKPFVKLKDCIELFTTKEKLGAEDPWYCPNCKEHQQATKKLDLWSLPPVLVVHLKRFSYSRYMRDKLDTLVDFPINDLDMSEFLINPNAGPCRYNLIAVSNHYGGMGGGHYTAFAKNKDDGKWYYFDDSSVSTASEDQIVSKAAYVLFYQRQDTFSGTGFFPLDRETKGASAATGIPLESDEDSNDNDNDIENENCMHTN
# Summary of the method: as §1
# USP16 = USP16 (UniProt Q9Y5T5)
# Chain of USP16 (Q9Y5T5 whole entry, looked up): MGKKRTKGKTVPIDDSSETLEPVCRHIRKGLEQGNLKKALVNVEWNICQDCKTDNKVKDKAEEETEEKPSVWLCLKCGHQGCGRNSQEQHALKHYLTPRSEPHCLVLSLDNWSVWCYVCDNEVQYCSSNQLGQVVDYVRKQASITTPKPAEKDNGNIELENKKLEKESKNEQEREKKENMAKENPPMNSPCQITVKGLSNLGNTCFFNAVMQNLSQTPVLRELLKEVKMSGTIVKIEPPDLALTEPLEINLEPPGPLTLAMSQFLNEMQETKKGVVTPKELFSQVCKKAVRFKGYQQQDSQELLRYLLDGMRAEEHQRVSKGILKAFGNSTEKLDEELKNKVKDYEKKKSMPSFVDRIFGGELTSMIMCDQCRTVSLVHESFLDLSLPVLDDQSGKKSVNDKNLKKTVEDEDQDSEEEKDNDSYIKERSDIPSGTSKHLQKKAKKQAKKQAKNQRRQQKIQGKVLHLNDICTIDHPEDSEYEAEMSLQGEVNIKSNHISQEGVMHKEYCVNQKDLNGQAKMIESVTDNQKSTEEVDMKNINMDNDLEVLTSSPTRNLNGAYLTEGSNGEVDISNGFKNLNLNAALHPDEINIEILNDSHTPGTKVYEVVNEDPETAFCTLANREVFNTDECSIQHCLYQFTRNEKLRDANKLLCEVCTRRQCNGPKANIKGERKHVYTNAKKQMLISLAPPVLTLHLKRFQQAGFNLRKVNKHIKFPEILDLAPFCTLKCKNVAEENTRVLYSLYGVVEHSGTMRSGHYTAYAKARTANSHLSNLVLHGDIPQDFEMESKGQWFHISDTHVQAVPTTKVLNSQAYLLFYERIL
# Summary of the method: as §1
smiles,measurement,setting,value
Cl.O=C(CCl)NC1(c2ncccn2)CCC1,log2 ratio of Biotin-Ahx-Ub-VS probe labelling,OTUD6B,0.0771
same,log2 ratio of Biotin-Ahx-Ub-VS probe labelling,OTUD7B,-0.227
same,log2 ratio of Biotin-Ahx-Ub-VS probe labelling,PRPF8,-0.0462
same,log2 ratio of Biotin-Ahx-Ub-VS probe labelling,PSMD7,-0.289
same,log2 ratio of Biotin-Ahx-Ub-VS probe labelling,UCHL1,-1.41 (active)
same,log2 ratio of Biotin-Ahx-Ub-VS probe labelling,UCHL3,0.32
same,log2 ratio of Biotin-Ahx-Ub-VS probe labelling,UCHL5,-0.0083
same,log2 ratio of Biotin-Ahx-Ub-VS probe labelling,USP10,0.0419
same,log2 ratio of Biotin-Ahx-Ub-VS probe labelling,USP15,0.0327
same,log2 ratio of Biotin-Ahx-Ub-VS probe labelling,USP16,0.0942
